# IL1B secr inh = qHTS for Inhibitors of Inflammasome Signaling: IL-1-beta AlphaLISA Primary Screen; actives 4.7% (n = 360,000); activity change, % at 57.5 µM; THP-1 LPS/ATP IL-1B secretion, AlphaLISA, 16 h; active compounds read low; in the data active = activity change below about -50%; inconclusive = mostly about -30% to -49%
#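 Secreted IL-1B measured by AlphaLISA bead assay after 16 h compound exposure of THP-1 cells; compounds (final up to 57.5 uM) added 1 h before LPS (250 ng/mL) and ATP (1.25 mM) stimulation; lower signal means less secretion.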
# HT1080 IDH1KD tx = qHTS for induction of synthetic lethality in tumor cells producing 2HG: qHTS for the HT-1080-IDH1KD cell line | HT-1080 IDH1 knockdown viability, ATP luminescence, 48 h | Potency, µM (highest dose often 46.1 µM), actives largely listed as cytotoxic | actives 2% (n = 360,000)
#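 Using the IDH1-knockdown HT-1080 line run in the same batch and compound series as the NT line, viability after 48 h at 37 °C was determined by CellTiter-Glo luminescence and expressed as % activity.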
# DT40 TDP1 CPT = qHTS for Inhibitors of human tyrosyl-DNA phosphodiesterase 1 (TDP1): qHTS in cells in presence of CPT. AID 686979, 2013. actives 12% (n = 420,000). chicken DT40 Tdp1-/-;hTDP1 cells + 20 nM CPT, ATP luminescence, 48 h. Potency, µM (series often up to 46.2 µM), actives largely listed as inhibitors; also: nearly all actives have a fitted effect of over 55% in size
#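 Chicken DT40 Tdp1-/- cells complemented with human TDP1, 400 cells/well, exposed to compounds plus 20 nM camptothecin for at least 48 h at 37 C; viability read as ATP content by CellTiter-Glo luminescence.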
# DT40 TDP1 no CPT = qHTS for Inhibitors of human tyrosyl-DNA phosphodiesterase 1 (TDP1): qHTS in cells in absence of CPT. DT40 Tdp1-/- hTDP1 cells, no CPT, ATP luminescence, 48 h. Potency, µM (titrated, usually from 46.2 µM), usual class: inhibitors. actives 15% (n = 420,000). AID 686978, 2013; also: nearly all actives have a fitted effect of over 55% in size
#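 A cellular qHTS used chicken DT40 cells lacking endogenous Tdp1 but carrying stably transfected human TDP1. Compounds were applied without camptothecin, and cell growth kinetics were judged by ATP-dependent luminescence after ≥48 hr.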
# HT1080-NT tox = qHTS for induction of synthetic lethality in tumor cells producing 2HG: qHTS for the HT-1080-NT fibrosarcoma cell line; actives 1.6% (n = 360,000); HT-1080-NT fibrosarcoma viability, CellTiter-Glo ATP luminescence, 48 h; Potency, µM (titrated, usually from 46.1 µM), usual class: cytotoxic;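 also: NT is the 2HG producing partner of a matched IDH1 knockdown line; nearly all actives have a fitted effect of over 55% in size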
#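 Viability by CellTiter-Glo luminescence after 48 h compound exposure at 37C of HT-1080-NT cells (750/well, RPMI, 5% FBS). % activity scaled between DMSO wells and medium-only wells, then curve-fitted and categorized by curve class.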
# Numbers stand for hits; . = inactive; ? = inconclusive; / = no result shown; [ ] = remark or other dose. In the library only some 19% were active in any assay of this set; here they are far more common. Unless noted, calls follow the shape of the dose curve; as a rule, active = well fitted curve in the direction sought with a large enough effect; inconclusive = small, poorly fitted or top-dose-only effect, or another doubt; inactive = no such curve, though single readings can be large; an effect the other way counts as inactive or inconclusive.
SMILES,IL1B secr inh,HT1080 IDH1KD tx,DT40 TDP1 CPT,DT40 TDP1 no CPT,HT1080-NT tox
C[C@@H]1CN([C@@H](C)CO)C(=O)c2cc(NC(=O)C3CC3)ccc2O[C@@H]1CN(C)C(=O)NC1CCCCC1,.,.,.,?,.
COc1ccc(CCn2c(C)cc(C(=O)CN3C(=O)C(=O)N(Cc4ccco4)C3=O)c2C)cc1,.,?,13µM,9.2µM,?
O=C(Nc1cccc2ccccc12)OC1C=CS(=O)(=O)C1 (stereo not given),/,?,?,20.6µM,18.4µM
CC(=O)c1cccc(NC(=S)NC2CCCCCCC2)c1,.,.,.,.,.
Cc1nn(-c2ccccc2)c(C)c1NC(=O)COC(=O)c1ccccc1,.,.,.,.,.[9.24 µM]
CC(=O)Nc1ccc(CN2CCc3c([nH]c4ccccc34)C2C(C)(C)C)cc1 (stereo not given),.,.,.,.,.
Cc1c(Cl)cccc1NC(=S)NC1CCN(C(C)C)CC1,.,.,.,.,.
COc1ccc(Cl)cc1NC(=O)CC1CCCC1,.,.,.,.,.
CC(=O)c1ccc(N2CCN(C(=O)Nc3ccc(Cl)cc3)CC2)cc1,.,.,?,10µM,.
COc1ccc(CN(C(=O)c2cccc(OC)c2)C2CCS(=O)(=O)C2)cc1 (stereo not given),.,.,.,.,.
[O-][n+]1onc2c1CCc1c-2nn(-c2ccccc2Cl)[n+]1[O-],-74,11µM,13µM,15µM,?
Clc1cccc(-c2ccc(-c3nc4ccccn4c3NCc3ccccc3)cc2)c1,?,?,16µM,23µM,?
O=[N+]([O-])c1ccc(COc2ccc(CN3CCCC3)cc2)cc1,.,.,16µM,18µM,.
CCSC1=NCCN1C(=O)c1ccc(S(=O)(=O)N(C)C)cc1,.,.,.,.,.
COc1cc(-c2cc3nc(NCc4ccco4)ccn3n2)cc(OC)c1OC,.,?,21µM,12µM,?
CN(CC(=O)Nc1cccc(F)c1)C(=O)CCc1nc2cc(S(=O)(=O)N3CCOCC3)ccc2n1C,.,.,.,.,.
COc1ccc(-n2c(NCCN(C)C)nc3sc4c(c3c2=O)CCCCC4)cc1,.,.,?,16µM,.
COCCCNC(=O)C1CCN(c2nc(C)cc(C)n2)CC1,.,.,.,.,.
COc1cccc(C=NCCCN=Cc2cccc(OC)c2O)c1O,.,.,.,.,.
Cc1c(Nc2cc(Cl)c3nonc3c2[N+](=O)[O-])c(=O)n(-c2ccccc2)n1C,-105,?,1.3µM,2.1µM,3.7µM
COc1cc2[nH]c(=O)n(Cc3ccc(C(=O)NCc4ccccc4)cc3)c(=O)c2cc1OC,/,/,18µM,?,/
CCOc1ccc(CSCCNC(=S)Nc2ccccc2)cc1,.,.,23.1µM,23.1µM,.
Cc1cc(NC(=O)c2ccc(OCC3CCCO3)cc2)ccc1Br (stereo not given),.,?,20.6µM,14.6µM,.
C(=C\c1ccnc2ccccc12)/c1ccnc2ccccc12,/,/,?,18µM,/
COc1c(C)cc(Br)cc1C(=O)Nc1ccccc1N1CCN(C(=O)c2ccccc2)CC1,.,.,?,14.6µM,.
